Compound activity as filed in PubChem.
Hits are enriched below; roughly 18% of the tested compounds scored in any of these assays.
TDP1 cell noCPT – qHTS for Inhibitors of human tyrosyl-DNA phosphodiesterase 1 (TDP1): qHTS in cells in absence of CPT | DT40 Tdp1-/- hTDP1 cells, no CPT, ATP luminescence, 48 h | Potency, µM (titrated, usually from 46.2 µM), actives largely listed as inhibitors | 420,000 tested, 15% active | AID 686978, 2013; note: nearly all actives have a fitted effect of over 55% in size
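DT40 Tdp1-/-;hTDP1 cells, no CPT (DMSO vehicle only), 400 cells/well; compounds pin-transferred; ≥48 hr, 37 °C; CellTiter-Glo 30 min RT dark, luminescence read.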
VDR inh – Inhibitors of the vitamin D receptor (VDR): qHTS | Vitamin D3 receptor (Homo sapiens), P11473 | 400,000 tested, 0.93% active | Potency, µM, actives largely listed as inhibitors | AID 504847, 2011 | VDR-SRC2-3 peptide fluorescence polarization, 2 h
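Two reagent solutions held at 4 deg C in the dark were dispensed, compounds pinned at 23 nl, and the mixture incubated 2 h at room temperature. Read-out: fluorescence polarization of VDR–SRC2-3 peptide binding.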
TDP1 inh – qHTS Assay for Inhibitors of Tyrosyl-DNA Phosphodiesterase (TDP1); Tyrosyl-DNA phosphodiesterase 1 (Homo sapiens), Q9NUW8; recombinant TDP1, AlphaScreen DNA substrate cleavage; Potency, µM (highest dose often 130 µM), usual class: inhibitors; 350,000 tested, 0.28% active; AID 485290, 2010; note: nearly all actives have a fitted effect of over 40% in size
Target sequence (Q9NUW8 whole entry, looked up): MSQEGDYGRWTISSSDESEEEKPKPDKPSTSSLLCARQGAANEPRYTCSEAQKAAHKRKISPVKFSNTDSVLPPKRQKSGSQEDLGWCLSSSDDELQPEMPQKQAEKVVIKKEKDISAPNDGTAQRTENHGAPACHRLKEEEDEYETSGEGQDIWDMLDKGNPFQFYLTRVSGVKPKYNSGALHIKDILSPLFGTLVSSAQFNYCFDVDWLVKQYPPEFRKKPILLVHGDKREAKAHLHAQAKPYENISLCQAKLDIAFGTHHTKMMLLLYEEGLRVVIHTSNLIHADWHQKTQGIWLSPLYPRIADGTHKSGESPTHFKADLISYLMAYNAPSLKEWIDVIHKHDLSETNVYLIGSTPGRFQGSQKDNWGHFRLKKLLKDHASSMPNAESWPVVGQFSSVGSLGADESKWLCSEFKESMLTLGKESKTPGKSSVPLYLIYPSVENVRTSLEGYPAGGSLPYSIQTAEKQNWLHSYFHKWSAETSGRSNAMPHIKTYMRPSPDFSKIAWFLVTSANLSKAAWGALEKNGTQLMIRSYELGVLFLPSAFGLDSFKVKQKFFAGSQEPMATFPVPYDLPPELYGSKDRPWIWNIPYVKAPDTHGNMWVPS
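Recombinant E. coli-expressed Tdp1 (1 nM) preincubated with compound 15 min at RT, then 5'-biotin/3'-phosphotyrosine-FITC DNA substrate (15 nM) added for 5 min. AlphaScreen beads (10 ug/ml) added, 10 min RT; tyrosine-FITC cleavage read as signal loss.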
KAT2A inh – qHTS Assay for Inhibitors of GCN5L2. Histone acetyltransferase KAT2A (Homo sapiens), Q92830. GCN5L2 HAT assay, ThioGlo1 CoA-SH fluorescence. Potency, µM (titrated, usually from 58.9 µM), most hits filed as inhibitors. 390,000 tested, 0.21% active. AID 504327, 2011
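Compounds, pin-transferred from DMSO stocks, meet 20nM GCN5L2 for 15 min before the reaction begins with H3(1-25) peptide (75uM) and acetyl-CoA (70uM). Thiol-reactive ThioGlo1 reports CoA release over 20 min at room temperature.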
TDP1 cell CPT – qHTS for Inhibitors of human tyrosyl-DNA phosphodiesterase 1 (TDP1): qHTS in cells in presence of CPT | Potency, µM (titrated, usually from 46.2 µM), actives largely listed as inhibitors | chicken DT40 Tdp1-/-;hTDP1 cells + 20 nM CPT, ATP luminescence, 48 h | 420,000 tested, 12% active; note: nearly all actives have a fitted effect of over 55% in size
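Chicken DT40 Tdp1-/- cells stably complemented with human TDP1 were seeded at 400 cells/well in medium containing 20 nM camptothecin, exposed to pin-transferred compounds, and grown at 37 °C for at least 48 hr. Viability was read as ATP luminescence.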
PLK1 PBD block – qHTS for Inhibitors of PLK1-PDB (polo-like kinase 1 - polo-box domain): Primary Screen | Serine/threonine-protein kinase PLK1 (Homo sapiens), P53350 | Plk1 PBD binding of FITC phosphopeptide, fluorescence polarization | Potency, µM, actives largely listed as inhibitors | 360,000 tested, 2.8% active | AID 720504, 2013; note: series mostly up to about 57 µM; nearly all actives have a fitted effect of over 65% in size
Numbers stand for hits; - = inactive; ? = inconclusive; . = not tested or not shown; ! = a repeat was not active; [ ] = dose if it differs, or a comment. Calls come from the whole dose curve; as a rule, active = well fitted curve in the direction sought with a large enough effect; inconclusive = small, poorly fitted or top-dose-only effect, or another doubt; inactive = no such curve, though single readings can be large; an effect the other way counts as inactive or inconclusive.

SMILES	TDP1 cell noCPT	VDR inh	TDP1 inh	KAT2A inh	TDP1 cell CPT	PLK1 PBD block
COc1ccc(S(=O)(=O)N2CCCCC2c2cc(C(=O)Nc3ccc4c(c3)OCO4)no2)cc1 (stereo unspecified)	14.6µM	.	.	.	18.4µM	-
COc1ccc2[nH]c(O)c(N=NC(=O)Cc3cccs3)c2c1	?	-	-	-	?	-
CCCn1c(NCc2ccco2)nc2c1c(=O)n(C)c(=O)n2C	13µM	-	.	-	?	-
CC(=O)N1CCCc2cc(S(=O)(=O)N(C)Cc3ccccc3)ccc21	21µM	-	-	-	?	-
O=C(/C=C/c1ccccc1)c1ccc(O[C@H]2OC(CO)C(O)C(O)C2O)cc1O (stereo partly specified)	?	16µM	-	-	?	.
c1nc(NCc2ccoc2)c2cc(-c3ccc4c(c3)OCO4)ccc2n1	.	.	-	.	.	.
CN1CCCCCC1C(=O)N1CCC(N2CCC(C(=O)N3CCOCC3)CC2)CC1 (stereo unspecified)	-	-	.	-	-	-
Cc1ccccc1CN1[C@@H]2c3ccccc3C[C@@H]2OCCS1(=O)=O	15.8µM	-	.	-	?	-
CCc1ccc(NCc2cc3cc(OC)c(OC)cc3n(CC(=O)Nc3ccc(F)cc3)c2=O)cc1	.	-	-	-	.	.
CC[N+](C)(CC)CCOC(=O)C(O)(c1ccccc1)C1CCCCC1 (stereo unspecified)	?	-	-	-	?	-
CCc1nnc(NC(=O)COC(=O)c2cc(OC)cc(OC)c2)s1	-	-	-	-	-	-
O=C(Nc1ccccc1)/C(=C1\CCCN1)[N+](=O)[O-]	-	-	-	-	-	-
COc1ccccc1NC(=O)C(=O)N/N=C/c1ccc([N+](=O)[O-])s1	?	-	-	-	12µM	-
COc1cc(C2c3cc4c(cc3CC3COC(=O)N32)OCO4)cc(OC)c1OC (stereo unspecified)	0.92µM	-	.	.	0.82µM	-
CCn1c(C)nc2cc(C(=O)NNC(=S)NC(=O)c3ccc(OC)cc3)ccc21	?	-	-	-	?	-
CCOc1ccc(C(CC(=O)O)NS(=O)(=O)c2ccc(C)cc2)cc1OC (stereo unspecified)	?	-	-	-	21µM	21µM
COc1ccc(-c2ccc(CCC(=O)O)o2)cc1	?	?	-	-	21µM	-
C=CC1=C2C=C(C3CC3)N(Cc3ccccc3)C=C2C(=O)C(C)(OC(=O)c2ccco2)C1=O (stereo unspecified)	.	.	-[12.3 µM]	.	.	.
CC1(C)CC(c2nc(-c3ccc(Cl)cc3)cs2)CCS1 (stereo unspecified)	?	-	-	?	?	-
COc1cccc(CNC(=O)C2CCC(CNS(=O)(=O)c3ccc4c(c3)CCCC(=O)N4)CC2)c1 (stereo unspecified)	-	-	-	-	-	.
CN1CCN(C(=O)C2CCN(c3ncc(C(F)(F)F)cc3Cl)CC2)CC1	20.6µM	-	-	-	?	-
COc1ccc(COC(=O)c2cccc(S(=O)(=O)N3CCN(C(C)=O)CC3)c2)cc1F	?	-	.	-	?	-
Cc1ccc(Cn2c(SCc3ccc(C(=O)N4CCCCC4)cc3)nc3ccncc32)cc1	8.2µM	-	-	-	18µM	.
O=C(Cn1ncc2c3ccccc3n(Cc3ccccc3)c2c1=O)N1CCCCCC1	?	-	-	-	?	.
CC(C)c1ccc(C2N=C(N)Nc3nc4ccccc4n32)cc1 (stereo unspecified)	-	-	-	-	?	.
SMILES	TDP1 cell noCPT	VDR inh	TDP1 inh	KAT2A inh	TDP1 cell CPT	PLK1 PBD block
C=CCn1c(=O)c2ccccc2n2c(SCC(=O)Nc3sc(C)c(CC)c3C(=O)OCC)nnc12	16µM	-	-	-	?	-
O=c1[nH]c(=S)[nH]c2c1C(c1cccc(C(F)(F)F)c1)OC(CCc1ccccc1)C2 (stereo unspecified)	?	.	.	.	?	-
COCCNC(=S)c1ccc(Br)cc1	?	?	-	-	?	11µM
Cc1ccc(NC(=O)/C(C#N)=C/c2cc(C)n(-c3ccc(N4CCOCC4)c([N+](=O)[O-])c3)c2C)c(C)c1	8.2µM	-	-	-	7.3µM	-
C[C@]12C(=O)N(c3ccc(C(F)(F)F)cc3)C(=O)N1[C@@H]1c3ccccc3OC[C@@H]1[C@H]2c1ccccc1	?	-	.	-	23µM	-
CC/C(=N\Nc1ccc([N+](=O)[O-])cc1)c1ccccc1	?	?	-	-	?	17µM
CCCn1c(NC(=O)c2cccc(C)c2C)nc2ccccc21	15µM	-	-	-	13µM	-
Cc1cc(N2CCN(C(C(=O)NC3CCCC3)c3ccco3)CC2)c2ccccc2n1 (stereo unspecified)	23.1µM	.	.	.	20.6µM	-
Cc1c(C(=O)Nc2ccc(Br)cc2F)sc2ncnc(N(C)C3CCCCC3)c12	-	-	-	-	-	.
C[C@]12C(=O)N(c3cccc(Cl)c3)C(=O)N1[C@@H]1c3ccccc3OC[C@@H]1[C@H]2c1ccccc1	12µM	-	-	-	15µM	-
O=c1[nH]c(Cc2ccccc2)nc2scc(-c3ccccc3)c12	?	-	-	-	?	-
O=C(Nc1ccc(F)cc1F)C1CCCN(c2ncnc3c2nc2n3CCCCC2)C1 (stereo unspecified)	14.6µM	-	-	-	13µM	-
COc1cc2c(=O)n(Cc3ccccc3Cl)c(=O)n(CC(=O)Nc3ccccc3)c2cc1OC	?	-	-	-	?	.
COCCn1c(SCC(=O)Nc2ccc(NC(=O)c3ccco3)c(OC)c2)nc2ccccc2c1=O	-	-	-	-	-	-
COc1ccc(/C=N/n2cnc3c([nH]c4ccccc43)c2=O)cc1CO	?	?	-	-	?	10.6µM
COc1cc(OC)cc(C(=O)Nc2ccccc2-c2nc3ccccc3s2)c1	5.8µM	-	-[12.3 µM]	-	10.3µM	.
C=C(C)Cn1c(SCC(=O)Nc2cc(C)ccc2C)nc2sc3c(c2c1=O)CCCC3	?	-	.	-	?	.
CCCc1cc(=O)oc2c(C)c(OCC(=O)NCCCN3CCOCC3)ccc12	-	-	-	-	-	-
CCOC(=O)c1cc(C(=O)OCC)c2ccccn2c1=O	18µM	-	-	-	?	-
Cc1ccc(Oc2c(C=O)c3ccccc3n2C)cc1	?	-	-	-	3.26µM	-
CN(C)C(=O)c1ccc(-c2cc3onc(-c4ccccc4)c3c(=O)n2C)cc1	16µM	-	-	-	?	-
CCc1nc2ccc(C(=O)NCCC(C)C)cn2c1N(CCN(C)C)CC1CC1	-	.	.	.	-	-
CCn1c(=O)c2sccc2n2c(CCC(=O)N3CCN(c4ccccc4OC)CC3)nnc12	-	-	-	-	-	.
